Measurements published in PubChem BioAssay.
Unmarked numbers belong to inactive results. Calls of active or inactive are those of the source.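 How the source made its calls: active means inhibition at or above 50% relative to wild type and mutant plate controls; inactive means inhibition below 50%.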

Test: loss of swimming-algae plug formation – whole organism, Chlamydomonas reinhardtii, WT vs cilia-less mutant, absorbance, 96-well, primary screen (AID 463189);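 further: 0% = wild type cc124 cells in DMSO and 100% = ciliumless bld1 mutant cells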
Settings: Chlamydomonas reinhardtii gravitaxis, OD600 absorbance, 2 days; at 10 µM; hits give high values

| Structure (SMILES) | inhibition |
| --- | --- |
| CCC(=O)c1ccc2c(c1)N(CCCN(C)C)c1ccccc1S2 | 46.1% |
| Cn1c(=O)c2c(nc(/C=C/c3cccc(Cl)c3)n2C)n(C)c1=O | 18.1% |
| CC/C(=C(\c1ccccc1)c1ccc(OCCN(C)C)cc1)c1ccccc1 | 50.3% (active) |
| COC(=O)C(N)Cc1ccc(Cl)cc1 (stereo not given) | -0.698% |
| CCN(CC)C(=S)SSC(=S)N(CC)CC | 12.2% |
| O=C(O)C1CCCN(CCC=C(c2ccccc2)c2ccccc2)C1 (stereo not given) | 11.4% |
| CC[N+](CC)(CC)CCOc1cccc(OCC[N+](CC)(CC)CC)c1OCC[N+](CC)(CC)CC | 3.26% |
| CC(C)(C)c1cc(/C=C(\C#N)C(N)=S)cc(C(C)(C)C)c1O | 35.4% |
| Nc1ncn([C@@H]2O[C@H](CO)[C@@H](O)[C@H]2O)c(=O)n1 | 3.22% |
| Oc1ccc(-c2nc(-c3ccc(F)cc3)c(-c3ccncc3)[nH]2)cc1 | 7.36% |
| NC(=O)CC[C@H](N)C(=O)O | -13.2% |
| CCN(CC)CCCCCCCCOC(=O)c1cc(OC)c(OC)c(OC)c1 | 24.5% |
| NC(=NCc1ccc(Cl)c(Cl)c1)NC(=O)c1nc(Cl)c(N)nc1N | 7.67% |
| NC(=NCCC[C@H](N)C(=O)O)NO | -1.45% |
| Cc1ccc([N+](=O)[O-])cc1S(=O)(=O)N(C)C | -11.4% |
| Cc1ccccc1N1CCN(S(=O)(=O)C[C@]23CCC(CC2NC(=O)[C@@H](N)CCS(C)(=O)=O)C3(C)C)CC1 (stereo not given in full) | 3.4% |
| NCCCCCC(=O)O | 3.27% |
| CNCCC(Oc1ccccc1C)c1ccccc1 (stereo not given) | 10.9% |
| NCCCNCCSP(=O)(O)O | 1.58% |
| O[Si](CCCN1CCCCC1)(c1ccc(F)cc1)C1CCCCC1 (stereo not given) | -1.85% |

| Structure (SMILES) | inhibition |
| --- | --- |
| C[C@@]1(C2CCCC2)Cc2cc(OCC(=O)O)c(Cl)c(Cl)c2C1=O | 5.71% |
| CN(C)c1cc2c(Nc3ccc4c(cnn4Cc4ccccc4)c3)ncnc2cn1 | 2.93% |
| CN(C)CC[C@@H](c1ccc(Br)cc1)c1ccccn1 | 15% |
| Cc1cc(O)c2c(c1)C(=O)c1cc(O)cc(O)c1C2=O | -10.7% |
| CC(=O)O[C@H]1C(=O)[C@@]2(C)C([C@H](OC(=O)c3ccccc3)[C@]3(O)C[C@H](OC(=O)[C@H](O)[C@@H](NC(=O)c4ccccc4)c4ccccc4)C(C)=C1C3(C)C)[C@]1(OC(C)=O)CO[C@@H]1C[C@@H]2O (stereo not given in full) | 8.47% |
| NC(C(=O)N[C@@H]1C(=O)N2C(C(=O)O)=C(Cl)CS[C@H]12)c1ccccc1 (stereo not given in full) | 7.28% |
| Cc1cccc(C2CN(C)CCc3c2cc(O)c(O)c3Cl)c1 (stereo not given) | 3.56% |
| CC(=O)C(C)=O | 6.21% |
| CN1C(=O)CC[C@H]1c1cccnc1 | 4.07% |
| COc1ccccc1N1CCN(CCN2C(=O)CC3(CCCC3)CC2=O)CC1 | -4.14% |
| COC(=O)C1=C(C)NC(C)=C(C(=O)OCCN(C)Cc2ccccc2)C1c1cccc([N+](=O)[O-])c1 (stereo not given) | -0.607% |
| CC(=O)SC1CC2=CC(=O)CC[C@]2(C)C2CC[C@@]3(C)C(CC[C@@]34CCC(=O)O4)C12 (stereo not given in full) | 3.21% |
| CC(C)N(CCC(=O)c1ccc2ccccc2c1)Cc1ccccc1 | 10.3% |
| N#C/C(=C\c1ccc(O)c(O)c1)C(=O)NCCc1ccccc1 | -1.25% |
| CCNC(=O)[C@H]1O[C@@H](n2cnc3c(N)nc(NCCc4ccc(CCC(=O)O)cc4)nc32)C(O)[C@H]1O (stereo not given in full) | 3.28% |
| COc1cc(-c2ccc(=O)[nH]n2)ccc1OC(F)F | 8.84% |
| [N-]=[N+]=Nc1ccc(C(=O)CSC[C@H](NC(=O)CC[C@H](N)C(=O)O)C(=O)NCC(=O)O)cc1 | -0.598% |
| COC(=O)Nc1nc2ccc(C(=O)c3cccs3)cc2[nH]1 | 11.2% |
| C=CCN1CCc2c(cc(O)c(O)c2Br)[C@@H](c2ccccc2)C1 | 0.67% |
| CN(C)CCC(c1ccccc1)c1ccccn1 (stereo not given) | 7.99% |
